# According to the supplement of paper PMC6279402:
# Where a name gives a salt, the structure may show the parent alone. ± gives the standard deviation of the averaged measurements.
# System: A549
# Assay: relative viability (normalised to negative control = 1, bortezomib = 0) (fraction); higher = less cytotoxic
# Conditions: inflammatory serum-free RHB-A with cytokines + LPS, 5 d + 24 h CellTiter-Blue
# Experimental: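 A549 KRAS-mutant NSCLC cells, pre-treated 5 µM GSK126 or vehicle (DMSO), were seeded at 250 cells/well in 384-well plates in serum-free RHB-A medium with inflammatory cytokines/LPS and treated with Selleck kinase inhibitor and NCI oncology compounds at 30 or 300 nM in triplicate, refreshed at 48 h. Viability was read by CellTiter-Blue after 5 d plus 24 h and normalised per plate with cellHTS2 (mean of bortezomib positive control = 0, mean of negative control = 1).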
# [1] = compound 30 nM, GSK126 pretreatment: 5 uM GSK126
# [2] = compound 30 nM, GSK126 pretreatment: none (vehicle)
# [3] = compound 300 nM, GSK126 pretreatment: 5 uM GSK126
# [4] = compound 300 nM, GSK126 pretreatment: none (vehicle)
SMILES,relative viability [1],relative viability [2],relative viability [3],relative viability [4]
C1CN1c1nc(N2CC2)nc(N2CC2)n1 [Triethylenemelamine],0.834 ± 0.081,0.834 ± 0.059,0.828 ± 0.012,0.918 ± 0.042
O=C(O)CCCc1ccc(N(CCCl)CCCl)cc1 [Chlorambucil],0.933 ± 0.1,0.844 ± 0.11,0.836 ± 0.13,0.845 ± 0.12
NCCCNCCSP(=O)(O)O [Amifostine],0.96 ± 0.16,0.908 ± 0.078,0.964 ± 0.12,0.96 ± 0.078
O=P1(NCCCl)OCCCN1CCCl (stereo not given) [Ifosfamide],0.792 ± 0.087,0.806 ± 0.063,0.803 ± 0.16,0.91 ± 0.11
Cn1c(CCCC(=O)O)nc2cc(N(CCCl)CCCl)ccc21 [bendamustine hydrochloride],0.713 ± 0.012,0.729 ± 0.045,0.784 ± 0.012,0.865 ± 0.056
Cc1ccccc1-n1c(Cn2ncc3c(N)ncnc32)nc2cccc(C)c2c1=O,0.756 ± 0.055,0.787 ± 0.046,0.689 ± 0.12,0.857 ± 0.13
CCN1CCN(C(=O)Cc2ccc(Nc3ncc(F)c(Nc4ccc(C(=O)Nc5ccccc5Cl)cc4)n3)cc2)CC1 [Aurora A Inhibitor I],0.988 ± 0.045,1.02 ± 0.032,0.808 ± 0.14,0.671 ± 0.027
N.N.[Cl][Pt][Cl] [Cisplatin],0.813 ± 0.035,0.812 ± 0.029,0.839 ± 0.099,0.875 ± 0.018
C=C1C[C@@H]2[C@H](CC[C@]3(C)C(=O)CC[C@@H]23)[C@@]2(C)C=CC(=O)C=C12 [Exemestane],0.797 ± 0.073,0.82 ± 0.079,0.839 ± 0.17,0.971 ± 0.086
Cn1cc(C2=C(c3cn(C4CCN(Cc5ccccn5)CC4)c4ccccc34)C(=O)NC2=O)c2ccccc21 [Enzastaurin],0.823 ± 0.11,0.831 ± 0.05,0.789 ± 0.042,0.802 ± 0.037
